Compound activity: PubChem BioAssay, National Center for Advancing Translational Sciences (NCATS)
Most compounds without a hit are left out; they make up all but 7.8% or so of the library.
Marburg entry inh: blocks Marburg virus binding to or entry into cells. Marburg virus pseudotyped entry inhibition, cell reporter. Potency, µM (titrated, usually from 37.8 µM), for the others: at the top dose activity change, negative = inhibition, usual class: inhibitors. 1.8% of 300,000 active; calls by dose curve; tested in HEK293 cells; further: potency means the concentration at half of the fitted maximal effect
HCV inh: inhibitors of hepatitis C virus infection; Huh7.5.1 HCVcc-Cre infection, luciferase reporter, 44 h; Potency, µM (top dose mostly 41.8 µM), without a hit: at the top dose activity change, negative = inhibition, usual class: inhibitors; 3.4% of 340,000 active; active means well fitted inhibition curve with a large enough effect; inconclusive means small, poorly fitted or top-dose-only effect, or another doubt; inactive means no such curve, though single readings can be large or run the other way; further: potency means the concentration at half of the fitted maximal effect
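Cells seeded at 1,000/well and cultured 4 h, then compounds added followed by HCVcc-Cre virus (~0.5 moi). After 44 h further culture, luciferase substrate was added, plates held 15 min at room temperature, and luminescence read for 15 sec.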
HCMV inh: inhibitors of human cytomegalovirus | HFF cells, HCMV-luciferase reporter, 72 h; hits give low values | activity change, negative = inhibition, % at 57.5 µM | 4.5% of 410,000 active; in the data active means activity change below about -60%; inconclusive means no clear call, values can overlap the other calls; inactive means above about -39%
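Screen run at 2 compound doses on HFFs infected with reporter HCMV, MOI 1 PFU/cell. Luciferase activity from cell lysates at 72 h post infection gave inhibition relative to buffer-only and Salinomycin wells.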
LASV entry inh: inhibitors of Lassa virus binding or cell entry; Lassa virus pseudotype entry inhibition, cell reporter; Potency, µM (top dose mostly 37.9 µM), without a hit: at the highest dose activity change, negative = inhibition, most hits filed as inhibitors; 1.2% of 300,000 active; calls by dose curve; tested in HEK293 cells; further: potency means the concentration at half of the fitted maximal effect; nearly all actives have a fitted effect of over 50% in size
VACV Venus inh: inhibitors of vaccinia virus (Venus reporter). Vaccinia virus Venus reporter expression, fluorescence. Potency, µM (titrated, usually from 36.5 µM), without a hit: top-dose activity change, negative = inhibition, actives largely listed as inhibitors. 0.46% of 330,000 active. AID 720580; calls by dose curve; tested in A549 cells; further: potency means the concentration at half of the fitted maximal effect; nearly all actives have a fitted effect of over 30% in size
VACV mCherry inh: inhibitors of vaccinia virus infection (mCherry reporter signal) | Vaccinia virus mCherry reporter infection, fluorescence | Potency, µM (series often up to 36.5 µM), for inactives: at the highest dose activity change, negative = inhibition, most hits filed as inhibitors | 0.63% of 310,000 active | AID 720579; calls by dose curve; tested in A549 cells; further: potency means the concentration at half of the fitted maximal effect; nearly all actives have a fitted effect of over 35% in size
The depositor's hits bear a star; i = inactive; ? = inconclusive; . = not tested or not shown; [ ] = dose if it differs, or a comment. On the % scale 0 is the no-effect control and ±100 the full control effect.

SMILES	Marburg entry inh	HCV inh	HCMV inh	LASV entry inh	VACV Venus inh	VACV mCherry inh
Cc1ccc(C(=O)CC2(O)C(=O)N(CCc3ccccc3)c3ccc(Cl)cc32)cc1 (configuration not stated)	-16%[46.1 µM]	.	-104*	?	-15%	?
Nc1nnc(/C=C/c2ccccc2Cl)s1	7.1µM*	9%	79	?	-4%	i
O=C(C1CC1)N1CCc2cc(Br)cc(S(=O)(=O)Nc3ccc(F)c(F)c3)c21	?	.	-37	?	-12%	-14%
O=C(O)c1cccc(-n2sc3ccccc3c2=O)c1	.	-1%	-61*	.	-12%	-3%
O=C(CC1Sc2ccccc2NC1=O)NCc1ccccc1 (configuration not stated)	0%[46.1 µM]	11%	?	-22%[46.1 µM]	-4%	i
O/N=C/c1ccc2ccccc2n1	?	23%	97	20%	1%[7.34 µM]	i[7.34 µM]
COc1ccc(NC(=O)Cn2c(=O)n(CCCC(=O)NCc3ccccc3Cl)c(=O)c3ccccc32)c(OC)c1	17%[46.1 µM]	.	16	-1%[46.1 µM]	?	-4%
Cc1cccc(Cn2cnc3c(oc4ccccc43)c2=O)c1	.	.	30	27%[46.1 µM]	-11%	-7%
CC[C@@H](C)[C@H](CNC)NC[C@@H](Cc1cccc2ccccc12)NCCc1cccc(C(F)(F)F)c1	.	1%	-99*	.	?	?
O=C(OCc1ccc(C(=O)c2ccccc2)cc1)c1cccc(-c2nnc(-c3ccccc3)o2)c1	?	14µM*	?	?	.	.
COC1(OC)C=CC(=O)C=C1NC(=O)c1ccccc1OC(C)=O	.	.	-78*	.	.	.
CCN1CCN(CCCNC(=O)c2ccc3c(c2)NC(=O)/C(=C\c2cccc(C)c2)S3)CC1	.	1.8µM*	?	.	.	.
CCCCNC(=O)c1nc2cc(C)c(C)cc2nc1-c1ccccc1	.	.	17	.	.	.
O=C(c1ccco1)N1CCN(C(=O)C2CCCc3c2[nH]c2ccc(Cl)cc32)CC1 (configuration not stated)	2.8µM*	?	-38	4.5µM*	-16%	?
Cn1c(=O)oc2cc(S(=O)(=O)N3CCCC(C(=O)NCCc4ccccc4)C3)ccc21 (configuration not stated)	0%[46.1 µM]	.	3	0%[46.1 µM]	-1%	-4%
COc1ccc(NC(=O)CSc2nc3ccccc3n2-c2ccccc2)c([N+](=O)[O-])c1	12µM*	?	-3	?	.	.
CC(=O)Oc1cc2c(c(C)c1OC(C)=O)CC=C1[C@]3(C)CC[C@]4(C)CC[C@@](C)(C(=O)O)CC4[C@]3(C)CC[C@]12C (some centres not stated)	.	.	.	.	-19%	-21%
Cc1ccc(-c2nnc(Sc3nc4ccccc4o3)c3ccccc23)cc1	-24%	?	-11	3%	10µM*	10µM*
O=C1CN(C(=O)c2c(F)cccc2F)C(c2ccccc2)c2cc(Br)ccc2N1 (configuration not stated)	.	-23%	-8	.	.	.
COc1cccc(/C=N/Nc2snc(SC)c2C#N)c1O	?	?	-98*	?	7.9µM*	10µM*
COc1ccc(CCNCc2ccccc2F)cc1OC	8%	15%	5	3%	-8%	.
CCCc1ccc(OCc2nc(-c3ccc(NC(=O)c4cccs4)cc3)no2)cc1	?	8%	?	10%	-1%	-5%
COc1cccc(OC)c1C(=O)Nc1nc2c(s1)CCc1ccccc1-2	.	.	-13	-2%[46.1 µM]	-6%	-3%
COCCCNC(=O)CCCn1c(=O)c2ccccc2n(CC(=O)Nc2ccc(C)cc2Cl)c1=O	20%[46.1 µM]	.	-19	12%[46.1 µM]	-3%	-7%
CC(=O)c1ccc(NS(=O)(=O)c2ccc3[nH]c4c(c3c2)CCCCCC4)cc1	.	.	-6	?	-16%	-28%
SMILES	Marburg entry inh	HCV inh	HCMV inh	LASV entry inh	VACV Venus inh	VACV mCherry inh
Cc1ccc(C)c(C(=O)CSc2nc3ccccc3c(=O)[nH]2)c1	-23%[46.1 µM]	15%	-66*	-13%	-26%	-29%
CCOc1ccc2ccccc2c1/C=N/n1cncn1	3%	11µM*	-13	0%	.	.
O=C(CCCc1nc(-c2ccccc2)no1)Nc1cc(C(F)(F)F)cc(C(F)(F)F)c1	-10%[46.1 µM]	.	-4	11%[46.1 µM]	-3%	-8%
COCCCN=C1NN=C(c2cc(C)n(-c3ccccc3)c2C)CS1	-2%[46.1 µM]	?	-36	-21%[46.1 µM]	-3%	?
C=CCOc1ccc(/C=N/Nc2ccccn2)cc1OC	?	14µM*	58	9%	-23%	-23%
C=CCCC1(CCC)C(=O)C(=C(O)c2ccccc2)C(=O)C(CCC)=C1OC (configuration not stated)	-2%[14.2 µM]	.	.	.	.	.
CCOC(=O)N1CCN(C(=O)c2ccc3nc4ccsc4c(=O)n3c2)CC1	.	1%	39	.	-4%	-6%
COc1ccc(NC(=O)CSc2nc(C)cs2)c(OC)c1	.	-21%	-23	.	.	.
O=C(COc1ccc([N+](=O)[O-])cc1)Nc1ccc(N2CCN(C(=O)c3ccco3)CC2)cc1	6%[46.1 µM]	11µM*	?	4%[46.1 µM]	-19%	-10%
COc1ccc(Cl)cc1NC(=O)CSc1nc(Nc2ccccc2)nc(N2CCOCC2)n1	.	11µM*	-17	.	.	.
CCOC(=O)c1c(NC(=O)c2cccs2)sc2c1CC(C)(C)OC2	?	7.9µM*	-34	-11%	2%	.
COC(=O)C1=C(c2ccc(OC(F)(F)F)cc2)C[C@@H]2CC[C@H]1N2C(=O)N1CCOCC1	.	?	-22	.	-18%	-2%
S=c1[nH]nc(-c2ccncc2)n1/N=C/C(Cl)=C\c1ccccc1	.	-13%	-87*	.	.	.
O=C(c1cc(-c2ccc(Br)cc2)nc2ccccc12)N1CCN(c2ccccc2O)CC1	?	?	-16	?	?	14µM*
CCOC(=O)n1c(=O)oc2ccccc21	9%	3%	-96*	-14%	-4%	-17%
CC(=O)c1ccccc1OCC(O)CN1CCN(C(c2ccccc2)c2ccccc2)CC1 (configuration not stated)	?	10µM*	-16	-25%	?	.
Cn1cc(/C=C2\SC(=S)N(NC(=O)c3ccccc3Cl)C2=O)c2ccccc21	18%	?	-7	0%	3%	-24%
Cc1ccc(C(C[N+](=O)[O-])Sc2ccc(N)cc2)cc1 (configuration not stated)	3%[46.1 µM]	?	-100*	-1%	-4%	?
CCN(c1ccccc1)S(=O)(=O)c1ccc(C(=O)Nc2nnc(CSC)o2)cc1	.	?	-95*	.	?	?
CCCN1CNc2c(c(=O)[nH]c(=S)n2Cc2ccc(OC)c(OC)c2)C1	.	.	.	.	-10%	-10%
